# Reference: the supplement of paper PMC11732987, “Enantioselective OTUD7B fragment discovery through chemoproteomics screening and high-throughput optimisation” (Communications Chemistry, 2025)
# Unmarked numbers belong to inactive results.
# Compound: OC1CN(Cc2sccc12)C(=O)CCl
# Test: log2 ratio of Biotin-Ahx-Ub-VS probe labelling (compound/DMSO); higher = less target engagement, active = hit call of the paper (q ≤ 0.05, log2 ratio ≤ -1)
# Settings: compound concentration: 50uM; treatment time: 3 h
# Experimental: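 Round 2 competitive ABPP in HEK293T lysate. Purified HTC-D2B compounds were tested at 50 and 200 µM for 3 h, followed by Biotin-Ahx-Ub-VS enrichment and diaPASEF LC-MS/MS. Values are the average log2 ratio (compound/DMSO) from an unpaired t-test (n=3 treated, n=26 DMSO).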
# Chain of UniProt Q5VVQ6 (Q5VVQ6 whole entry): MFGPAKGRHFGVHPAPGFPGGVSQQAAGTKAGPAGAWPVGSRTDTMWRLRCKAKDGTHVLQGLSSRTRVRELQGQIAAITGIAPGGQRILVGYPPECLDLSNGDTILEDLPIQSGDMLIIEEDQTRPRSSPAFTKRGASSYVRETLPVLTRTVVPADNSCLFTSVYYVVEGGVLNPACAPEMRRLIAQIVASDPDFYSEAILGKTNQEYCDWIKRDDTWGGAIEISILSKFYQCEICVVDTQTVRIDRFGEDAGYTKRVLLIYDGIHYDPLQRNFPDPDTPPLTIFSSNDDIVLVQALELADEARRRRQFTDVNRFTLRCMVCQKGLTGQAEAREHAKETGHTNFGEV
# Chain of UniProt O94966 (O94966 whole entry): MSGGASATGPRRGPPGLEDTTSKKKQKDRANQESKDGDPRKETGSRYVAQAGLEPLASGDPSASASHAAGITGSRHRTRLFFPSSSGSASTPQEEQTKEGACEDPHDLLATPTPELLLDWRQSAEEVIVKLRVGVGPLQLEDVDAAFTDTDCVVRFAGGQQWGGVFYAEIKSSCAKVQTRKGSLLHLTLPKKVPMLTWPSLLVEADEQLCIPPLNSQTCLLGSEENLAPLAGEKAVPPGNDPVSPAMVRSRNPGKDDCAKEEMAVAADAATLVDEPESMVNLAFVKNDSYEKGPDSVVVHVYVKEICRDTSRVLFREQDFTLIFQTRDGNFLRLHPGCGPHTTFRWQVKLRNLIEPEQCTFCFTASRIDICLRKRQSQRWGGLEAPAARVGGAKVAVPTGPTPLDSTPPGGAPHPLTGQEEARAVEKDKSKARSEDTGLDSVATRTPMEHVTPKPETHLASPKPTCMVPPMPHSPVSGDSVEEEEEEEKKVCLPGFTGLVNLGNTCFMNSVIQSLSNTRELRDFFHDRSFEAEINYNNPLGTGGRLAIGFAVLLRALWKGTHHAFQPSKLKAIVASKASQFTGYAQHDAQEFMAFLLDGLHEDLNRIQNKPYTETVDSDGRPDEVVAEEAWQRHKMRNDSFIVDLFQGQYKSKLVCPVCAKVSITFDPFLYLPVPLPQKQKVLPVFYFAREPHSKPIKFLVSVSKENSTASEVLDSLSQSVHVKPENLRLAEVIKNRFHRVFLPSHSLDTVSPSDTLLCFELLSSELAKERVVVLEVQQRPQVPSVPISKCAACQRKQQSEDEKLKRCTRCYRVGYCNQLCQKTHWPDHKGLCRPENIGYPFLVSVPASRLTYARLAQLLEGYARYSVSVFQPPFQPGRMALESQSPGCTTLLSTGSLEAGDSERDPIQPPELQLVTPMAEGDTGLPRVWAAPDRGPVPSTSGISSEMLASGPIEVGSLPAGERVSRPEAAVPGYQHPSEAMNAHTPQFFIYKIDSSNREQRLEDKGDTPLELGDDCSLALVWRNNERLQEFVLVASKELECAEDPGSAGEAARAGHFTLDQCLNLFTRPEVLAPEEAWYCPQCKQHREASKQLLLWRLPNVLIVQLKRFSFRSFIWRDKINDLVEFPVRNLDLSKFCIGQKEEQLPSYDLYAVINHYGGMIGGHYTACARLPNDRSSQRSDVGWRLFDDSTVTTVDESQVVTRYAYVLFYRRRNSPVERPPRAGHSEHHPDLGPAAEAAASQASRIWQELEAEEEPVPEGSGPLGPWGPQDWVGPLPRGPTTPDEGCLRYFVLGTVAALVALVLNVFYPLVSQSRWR
# Chain of UniProt Q8N6M0 (Q8N6M0 whole entry): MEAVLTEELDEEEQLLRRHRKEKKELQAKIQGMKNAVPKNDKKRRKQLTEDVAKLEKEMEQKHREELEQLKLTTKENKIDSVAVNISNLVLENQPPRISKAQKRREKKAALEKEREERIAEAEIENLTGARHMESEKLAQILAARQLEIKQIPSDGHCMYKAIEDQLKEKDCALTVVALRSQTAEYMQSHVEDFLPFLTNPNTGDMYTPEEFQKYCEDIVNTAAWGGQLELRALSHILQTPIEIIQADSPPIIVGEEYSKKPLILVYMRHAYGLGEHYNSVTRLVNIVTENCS
# Chain of UniProt Q9UPT9 (Q9UPT9 whole entry): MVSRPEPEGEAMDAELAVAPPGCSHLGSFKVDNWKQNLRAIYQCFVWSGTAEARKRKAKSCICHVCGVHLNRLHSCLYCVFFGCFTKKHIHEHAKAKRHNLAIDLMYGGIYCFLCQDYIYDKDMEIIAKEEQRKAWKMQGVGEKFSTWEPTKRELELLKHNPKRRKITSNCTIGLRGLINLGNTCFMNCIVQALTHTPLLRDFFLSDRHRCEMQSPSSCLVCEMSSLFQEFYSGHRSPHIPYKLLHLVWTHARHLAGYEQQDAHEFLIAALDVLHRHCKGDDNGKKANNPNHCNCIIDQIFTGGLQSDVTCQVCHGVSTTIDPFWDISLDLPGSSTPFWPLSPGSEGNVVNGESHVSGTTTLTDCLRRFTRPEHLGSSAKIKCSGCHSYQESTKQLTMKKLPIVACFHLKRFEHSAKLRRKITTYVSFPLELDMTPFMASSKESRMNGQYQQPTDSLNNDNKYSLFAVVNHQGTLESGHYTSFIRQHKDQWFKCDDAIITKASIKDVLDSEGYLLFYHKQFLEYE
# Chain of UniProt P09936 (P09936 whole entry, looked up): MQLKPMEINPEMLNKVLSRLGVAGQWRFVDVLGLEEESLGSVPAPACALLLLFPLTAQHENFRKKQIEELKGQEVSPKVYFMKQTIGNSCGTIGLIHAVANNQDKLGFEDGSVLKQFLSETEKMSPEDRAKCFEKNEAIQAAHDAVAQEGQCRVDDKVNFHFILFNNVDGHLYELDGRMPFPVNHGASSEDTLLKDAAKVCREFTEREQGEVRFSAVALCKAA
# Chain of UniProt Q01804 (Q01804 whole entry): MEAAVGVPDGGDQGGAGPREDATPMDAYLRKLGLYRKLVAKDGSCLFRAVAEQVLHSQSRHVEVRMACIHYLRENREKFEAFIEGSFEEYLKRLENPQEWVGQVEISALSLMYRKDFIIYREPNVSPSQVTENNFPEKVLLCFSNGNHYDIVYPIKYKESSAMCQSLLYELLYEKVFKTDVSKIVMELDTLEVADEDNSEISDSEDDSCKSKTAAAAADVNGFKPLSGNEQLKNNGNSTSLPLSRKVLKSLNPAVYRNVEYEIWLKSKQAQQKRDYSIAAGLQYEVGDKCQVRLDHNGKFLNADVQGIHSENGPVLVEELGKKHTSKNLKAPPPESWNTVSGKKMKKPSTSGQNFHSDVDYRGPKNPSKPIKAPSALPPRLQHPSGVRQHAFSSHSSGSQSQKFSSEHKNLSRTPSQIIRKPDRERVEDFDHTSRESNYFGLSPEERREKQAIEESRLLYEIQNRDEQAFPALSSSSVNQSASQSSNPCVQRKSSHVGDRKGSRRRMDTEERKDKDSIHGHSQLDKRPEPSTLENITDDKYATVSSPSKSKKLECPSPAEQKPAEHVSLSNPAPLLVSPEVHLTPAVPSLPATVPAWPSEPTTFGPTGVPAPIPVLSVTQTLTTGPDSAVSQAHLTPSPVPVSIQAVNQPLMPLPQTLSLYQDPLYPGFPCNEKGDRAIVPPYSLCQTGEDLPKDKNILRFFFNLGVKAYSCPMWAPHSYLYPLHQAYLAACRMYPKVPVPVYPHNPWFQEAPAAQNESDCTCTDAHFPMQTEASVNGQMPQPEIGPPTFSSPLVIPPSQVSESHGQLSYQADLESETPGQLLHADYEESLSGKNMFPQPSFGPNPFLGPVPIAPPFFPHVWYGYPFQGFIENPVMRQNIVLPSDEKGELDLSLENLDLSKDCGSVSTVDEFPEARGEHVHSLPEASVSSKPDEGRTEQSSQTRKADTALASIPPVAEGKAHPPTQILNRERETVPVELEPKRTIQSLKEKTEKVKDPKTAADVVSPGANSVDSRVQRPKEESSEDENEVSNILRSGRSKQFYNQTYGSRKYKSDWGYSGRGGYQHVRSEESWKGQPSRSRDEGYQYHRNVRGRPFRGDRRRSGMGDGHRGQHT
# Chain of UniProt Q96JH7 (Q96JH7 whole entry): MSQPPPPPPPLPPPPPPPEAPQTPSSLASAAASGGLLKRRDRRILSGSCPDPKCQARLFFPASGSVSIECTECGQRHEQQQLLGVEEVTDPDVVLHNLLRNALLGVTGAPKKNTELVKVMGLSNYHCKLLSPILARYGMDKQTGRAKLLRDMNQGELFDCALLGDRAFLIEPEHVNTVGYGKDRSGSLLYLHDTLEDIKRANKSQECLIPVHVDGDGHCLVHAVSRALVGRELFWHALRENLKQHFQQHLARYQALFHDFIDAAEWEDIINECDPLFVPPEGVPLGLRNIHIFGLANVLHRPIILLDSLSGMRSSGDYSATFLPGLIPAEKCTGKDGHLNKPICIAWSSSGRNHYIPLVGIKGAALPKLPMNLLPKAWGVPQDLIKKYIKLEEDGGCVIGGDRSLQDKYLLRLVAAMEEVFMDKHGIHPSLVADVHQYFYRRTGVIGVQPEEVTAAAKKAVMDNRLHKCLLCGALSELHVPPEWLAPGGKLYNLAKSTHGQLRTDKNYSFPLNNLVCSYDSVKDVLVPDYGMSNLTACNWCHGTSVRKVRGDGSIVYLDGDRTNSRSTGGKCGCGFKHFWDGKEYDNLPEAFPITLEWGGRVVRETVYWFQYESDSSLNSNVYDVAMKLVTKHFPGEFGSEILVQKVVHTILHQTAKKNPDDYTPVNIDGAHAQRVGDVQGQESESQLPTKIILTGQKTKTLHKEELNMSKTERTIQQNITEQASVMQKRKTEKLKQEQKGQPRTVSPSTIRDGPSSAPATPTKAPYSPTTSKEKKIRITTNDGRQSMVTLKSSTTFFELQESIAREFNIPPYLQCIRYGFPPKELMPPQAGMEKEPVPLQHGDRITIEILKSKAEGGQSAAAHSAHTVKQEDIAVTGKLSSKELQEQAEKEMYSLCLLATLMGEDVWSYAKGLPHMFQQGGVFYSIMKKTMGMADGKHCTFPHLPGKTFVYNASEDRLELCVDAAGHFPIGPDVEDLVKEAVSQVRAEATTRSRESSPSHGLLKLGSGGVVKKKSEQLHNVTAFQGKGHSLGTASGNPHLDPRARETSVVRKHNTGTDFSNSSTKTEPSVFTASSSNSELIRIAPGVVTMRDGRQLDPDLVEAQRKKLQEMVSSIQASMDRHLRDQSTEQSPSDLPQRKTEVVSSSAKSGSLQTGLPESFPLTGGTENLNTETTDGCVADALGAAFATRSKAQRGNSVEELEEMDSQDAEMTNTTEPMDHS
row,Target,log2 ratio of Biotin-Ahx-Ub-VS probe labelling
1,VCPIP1 (UniProt Q96JH7),-0.309
2,USP28 (UniProt Q96RU2),-0.0634
3,OTUD7B (UniProt Q6GQQ9),-4.49 (active)
4,UCHL1 (UniProt P09936),-0.248
5,USP24 (UniProt Q9UPU5),-0.165
6,OTUD4 (UniProt Q01804),-0.695
7,USP25 (UniProt Q9UHP3),0.472
8,USP22 (UniProt Q9UPT9),0.0108
9,USP5 (UniProt P45974),0.084
10,USP15 (UniProt Q9Y4E8),-0.214
11,USP19 (UniProt O94966),-0.389
12,YOD1 (UniProt Q5VVQ6),-0.198
13,PRPF8 (UniProt Q6P2Q9),0.0584
14,USP42 (UniProt Q9H9J4),-0.224
15,OTUB1 (UniProt Q96FW1),0.196
16,UniProt Q9UGI0,-0.451
17,PSMD7 (UniProt P51665),-0.579
18,USP4 (UniProt Q13107),-0.154
19,USP12 (UniProt O75317),-0.0752
20,OTUD6B (UniProt Q8N6M0),-0.139

# Same assay, conditions: compound concentration: 200uM; treatment time: 3 h
row,Target,log2 ratio of Biotin-Ahx-Ub-VS probe labelling
1,VCPIP1 (UniProt Q96JH7),-0.285
2,USP28 (UniProt Q96RU2),-0.321
3,OTUD7B (UniProt Q6GQQ9),-5.43 (active)
4,UCHL1 (UniProt P09936),-0.0486
5,USP24 (UniProt Q9UPU5),-0.557
6,OTUD4 (UniProt Q01804),-1.48 (active)
7,USP25 (UniProt Q9UHP3),0.301
8,USP22 (UniProt Q9UPT9),-0.267
9,USP5 (UniProt P45974),0.198
10,USP15 (UniProt Q9Y4E8),-0.404
11,USP19 (UniProt O94966),-0.703
12,YOD1 (UniProt Q5VVQ6),-0.139
13,PRPF8 (UniProt Q6P2Q9),0.0922
14,USP42 (UniProt Q9H9J4),0.0756
15,OTUB1 (UniProt Q96FW1),-0.0449
16,UniProt Q9UGI0,-1.5 (active)
17,PSMD7 (UniProt P51665),0.371
18,USP4 (UniProt Q13107),0.0977
19,USP12 (UniProt O75317),-0.294
20,OTUD6B (UniProt Q8N6M0),-0.239
